An excerpt weighted towards active compounds, which were near 19% of everything screened.
IL1B secr inh: inhibitors of inflammasome signaling (IL-1 beta secretion). THP-1 LPS/ATP IL-1B secretion, AlphaLISA, 16 h; stronger effect = lower value. activity change, % at 57.5 µM. 360,000 compounds, 4.7% hits. AID 743279; in the data active means activity change below about -50%; inconclusive means mostly about -30% to -49%; further: on the % scale 0 is the no-effect control and ±100 the full control effect
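THP-1 cells pretreated 1 hr with compounds (up to 57.5 uM final), then stimulated with LPS (250 ng/mL final) plus ATP (1.25 mM final); secreted IL-1B measured by AlphaLISA after 16 hr, decreased signal indicating inhibition.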
HepG2 viability: counter-screen for TGF-b inhibitors: cytotoxicity in HepG2 cells; HepG2 CAGA-GFP viability, ATP luminescence, 18 h; 410,000 compounds, 0.76% hits; Potency, µM (series often up to 46.1 µM), for the others: top-dose activity change, negative = cytotoxicity, usual class: cytotoxic; further: potency means the concentration at half of the fitted maximal effect
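CellTiter-Glo luminescence gave cytotoxicity after 18 hours at 37 degrees C. The cells were HepG2 CAGA-GFP in 1% FBS DMEM, stimulated with 500 pg/mL TGF-beta after compound addition. %Activity was normalised to no-cell wells (complete cell-killing) and DMSO (no toxicity), and curves were fitted and classified.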
ASM inhibitor: inhibitors of human secretory acid sphingomyelinase; placental ASM, HMU-PC fluorogenic substrate, 60 min; Potency, µM (top dose mostly 57.5 µM), for the others: at the highest dose activity change, negative = inhibition, hits mostly inhibitors; 340,000 compounds, 0.006% hits; AID 504937; further: potency means the concentration at half of the fitted maximal effect
Target sequence (P17405 47-631 limits assumed): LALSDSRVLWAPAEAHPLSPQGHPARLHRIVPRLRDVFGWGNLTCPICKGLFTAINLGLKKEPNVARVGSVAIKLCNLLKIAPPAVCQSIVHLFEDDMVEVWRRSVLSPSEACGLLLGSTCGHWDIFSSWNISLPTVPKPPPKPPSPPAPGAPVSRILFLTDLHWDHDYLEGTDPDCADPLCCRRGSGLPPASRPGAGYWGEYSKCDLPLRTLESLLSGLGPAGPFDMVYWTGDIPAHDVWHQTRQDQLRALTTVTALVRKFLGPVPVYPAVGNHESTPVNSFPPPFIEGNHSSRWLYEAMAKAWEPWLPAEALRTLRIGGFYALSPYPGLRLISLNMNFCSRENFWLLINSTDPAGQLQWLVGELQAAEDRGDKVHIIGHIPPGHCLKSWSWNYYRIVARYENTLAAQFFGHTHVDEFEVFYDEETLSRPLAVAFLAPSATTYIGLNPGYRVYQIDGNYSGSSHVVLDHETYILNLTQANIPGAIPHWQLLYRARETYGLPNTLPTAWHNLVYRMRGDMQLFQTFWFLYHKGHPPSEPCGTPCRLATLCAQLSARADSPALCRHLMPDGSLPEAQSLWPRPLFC
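HMU-PC0 cleavage (9 uM final) by human placental ASM, 60 min at 37 °C following 10 min compound exposure at RT; stopped at pH 10, fluorescence Ex 386/Em 447 nm.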
TDP1 cell CPT: growth inhibition of DT40 Tdp1-/-;hTDP1 cells with camptothecin (screen for TDP1 inhibitors) | Potency, µM (series often up to 46.2 µM), for inactives: at the top dose activity change, negative = growth inhibition, most hits filed as inhibitors | 420,000 compounds, 12% hits | chicken DT40 Tdp1-/-;hTDP1 cells + 20 nM CPT, ATP luminescence, 48 h | AID 686979; further: potency means the concentration at half of the fitted maximal effect; on the % scale 0 is the no-effect control and ±100 the full control effect; nearly all actives have a fitted effect of over 55% in size
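Chicken DT40 Tdp1-/- cells complemented with human TDP1, 400 cells/well, exposed to compounds plus 20 nM camptothecin for at least 48 h at 37 C; viability read as ATP content by CellTiter-Glo luminescence.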
TDP1 cell noCPT: qHTS for Inhibitors of human tyrosyl-DNA phosphodiesterase 1 (TDP1): qHTS in cells in absence of CPT | DT40 Tdp1-/- hTDP1 cells, no CPT, ATP luminescence, 48 h | Potency, µM (titrated, usually from 46.2 µM), inactives show at the highest dose activity change, negative = growth inhibition, most hits filed as inhibitors | 420,000 compounds, 15% hits; further: potency means the concentration at half of the fitted maximal effect; on the % scale 0 is the no-effect control and ±100 the full control effect; nearly all actives have a fitted effect of over 55% in size
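A cellular qHTS used chicken DT40 cells lacking endogenous Tdp1 but carrying stably transfected human TDP1. Compounds were applied without camptothecin, and cell growth kinetics were judged by ATP-dependent luminescence after ≥48 hr.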
TGFb SMAD3 inh: TGF-b pathway inhibition; 410,000 compounds, 1.2% hits; Potency, µM (highest dose often 46.1 µM), inactives show top-dose activity, negative = inhibition, usual class: inhibitors; AID 588855; HepG2 CAGA-GFP TGF-b/SMAD3 reporter, GFP fluorescence, 18 h; TGF-beta stimulated, 500 pg/mL final; further: potency means the concentration at half of the fitted maximal effect; on the % scale 0 is the no-effect control and ±100 the full control effect; nearly all actives have a fitted effect of over 65% in size
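GFP signal (ex488/em500-530) from TGF-beta-stimulated HEPG2 CAGA-GFP cells, 500 pg/mL final, 18 h at 37 degrees C in DMEM plus 1% FBS, normalized to unstimulated and DMSO-stimulated controls.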
Numbers without * were called inactive; i = inactive; ? = inconclusive; · = no result given; ! = not active in a repeat. Unless noted, the call rests on the fitted dose curve; in most records, active means well fitted curve in the direction sought with a large enough effect; inconclusive means small, poorly fitted or top-dose-only effect, or another doubt; inactive means no such curve, though single readings can be large; an effect the other way counts as inactive or inconclusive.

SMILES | IL1B secr inh | HepG2 viability | ASM inhibitor | TDP1 cell CPT | TDP1 cell noCPT | TGFb SMAD3 inh
Cc1cc(C)c(NC(=O)/C(=C/c2ccco2)c2ccccc2)c(C)c1 | 21.2 | -22.2% | 7.5% | ? | ? | 12.8%
CCn1c(=O)c(C(=O)Nn2c(C)nc3ccccc3c2=O)c(O)c2ccccc21 | 29.6 | -0.4% | -4.8% | 16.4µM* | ? | -4.6%
Cc1ccsc1-c1cc2nc(NCCOc3ccccc3Cl)n(C)c(=O)c2s1 | -10.4 | -2.3% | · | ? | ? | 0.2%
Cc1cccc(N(C)c2ccc3cc(S(=O)(=O)N4CCCC4)ccc3n2)c1 | -11.6 | -26.1% | 10.3% | 16.4µM*! | 16.4µM* | ?
O=C(NCCCN1CCOCC1)c1ccc2c(c1)N(Cc1cccc(Cl)c1)C(=O)CS2 | -7.6 | -5.6% | -0.9% | ? | 16.4µM* | 0.1%
O=C(C=Cc1ccco1)c1ccco1 | ? | -5.8% | 93.2% | -16.0% | -25.3% | -11.2%
O=c1c2ccccc2n2c(-c3ccccc3O)nnc2n1Cc1ccc(F)cc1 | · | -2.6% | · | -4.9% | -11.4% | -6.0%
CCCCn1nnnc1NCc1cccnc1 | -3.0 | -29.0% | 1.0% | 8.2µM* | 13µM* | 22.0%
OC(c1ccc(Cl)cc1)c1ncc(-c2ccc(Oc3ccccc3)cc2)[nH]1 (stereo not given) | ? | -98.1% | · | 20.6µM* | 20.6µM* | ?
COc1ccc(/C=C2\CN(Cc3ccccc3)C/C(=C\c3ccc(OC)cc3)C2=O)cc1 | -28.6 | -2.2% | -12.7% | 10.3µM* | 16.4µM* | 11.2µM*
CCN(CC1COc2ccccc2O1)C(=O)CN1C(=O)NC(C)(c2ccc(C)cc2)C1=O (stereo not given) | 7.8 | -3.4% | 0.2% | ? | 23.1µM* | -16.5%
CC1Cc2ccccc2N1S(=O)(=O)c1cccc(C(=O)c2nccn2C)c1 (stereo not given) | 13.1 | -27.6% | -2.5% | -17.7% | -29.4% | ?
O=C(COc1ccccc1F)Nc1ccc2nc(SCC(=O)N3CCOCC3)sc2c1 | · | -24.2% | · | 18.4µM* | 11.6µM* | -18.0%
COc1cccc(NC(=O)c2oc3ccccc3c2NC(=O)c2ccc(C(F)(F)F)cc2)c1 | · | -0.1% | · | ? | ? | 23.6%
COc1ccc(Cl)cc1Nc1nc(N)c2ccccc2n1 | -89.4* | -17.4% | -7.0% | ? | ? | -24.4%
O=C(COc1ccc(-c2ccccc2)cc1)Nc1cccnc1 | -27.8 | -0.5% | 12.1% | 18.4µM* | 20.6µM* | -16.5%
CCOc1ccccc1CNC(=O)c1cc2c(=O)n(Cc3ccccc3)ccc2nc1C | · | -24.1% | · | 18.4µM* | 16.4µM* | ?
COc1ccc(-n2cccc2/C=C/[N+](=O)[O-])cc1 | -103.1* | -60.5% | -0.7% | 2.31µM* | 3.26µM* | 17.8µM*
COc1ccc(CC(=O)Nc2c(C(=O)N3CCN(c4ccccc4OC)CC3)oc3ccccc23)cc1OC | 22.2 | 1.0% | -0.8% | ? | 23.1µM* | 6.7%
CC(C)(C)C(=O)OCCNc1nc(-c2ccccc2)nc2ccccc12 | -54.1* | -18.0% | 3.5% | ? | 20.6µM* | 2.9%
CC(C)N(C(=S)Nc1ccc(S(=O)(=O)N2CCOCC2)cc1)c1ccccc1 | 3.1 | -15.6% | -0.2% | -17.8% | ? | 20.8%
CN(CCN1CCOCC1)C(=O)c1cc(COc2ccc(F)cc2Cl)on1 | -11.9 | -15.0% | · | -15.3% | -21.8% | -1.4%
CC(C)c1ccc(C(=O)N2CCCN(C(=O)c3ccc(C(C)C)cc3)CC2)cc1 | -12.7 | -2.9% | 1.3% | -24.5% | -0.4% | -3.9%
COc1ccc(/C=C2/CC/C(=C\c3ccc(OC)c(OC)c3OC)C2=O)c(OC)c1OC | -21.8 | 17.3% | 7.4% | ? | 8.2µM* | 7.2%

Compound activity as filed in PubChem BioAssay.
